CYP2C19 activ: activators of human cytochrome P450 2C19; 96,000 tested, under 10 active; P33261; recombinant CYP2C19, luciferin-H EGE luminescence; active compounds read high; 0 = fully inhibited enzyme, 1 = untreated enzyme; AID 1025; activation factor at 5 µM;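 active = activation factor of at least 2 at 5 µM in the primary screen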
Target sequence (P33261 whole entry, looked up): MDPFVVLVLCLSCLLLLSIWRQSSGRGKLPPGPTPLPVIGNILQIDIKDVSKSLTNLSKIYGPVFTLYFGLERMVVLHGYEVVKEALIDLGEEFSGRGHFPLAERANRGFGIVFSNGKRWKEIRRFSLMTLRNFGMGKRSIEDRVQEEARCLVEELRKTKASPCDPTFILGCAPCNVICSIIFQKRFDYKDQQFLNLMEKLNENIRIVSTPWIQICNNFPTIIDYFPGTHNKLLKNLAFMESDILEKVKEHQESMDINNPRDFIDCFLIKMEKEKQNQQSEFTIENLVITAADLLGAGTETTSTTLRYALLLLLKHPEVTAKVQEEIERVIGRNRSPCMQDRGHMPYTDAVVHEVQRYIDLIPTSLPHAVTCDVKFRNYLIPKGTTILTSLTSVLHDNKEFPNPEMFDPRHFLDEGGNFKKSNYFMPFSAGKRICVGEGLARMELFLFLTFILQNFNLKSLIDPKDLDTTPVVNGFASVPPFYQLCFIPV
CYP2C19 inh: inhibitors of human CYP2C19; P33261; CYP2C19 Supersomes, luciferin-H EGE luminescence, 30 min; inhibition, % at 5 µM; 96,000 tested, 21% active;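 active = CYP2C19 inhibition above a set limit at 5 µM in the primary screen, cut at about 50% in these data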
Cav3 T inh: human Cav3.2 channel inhibition, primary screen. 100,000 tested, 4% active. B-score at 10 µM. Cav3.2-expressing cells, Fluo-4 calcium fluorescence FDSS; active compounds read low. O95180;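 active = single-dose well whose peak fluorescence ratio is a statistical outlier from its plate by either plate-standardised score or position-corrected B-score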
CYP2C9 activ: CYP2C9 (human) activation | P11712 | recombinant CYP2C9, luciferin-H conversion, luminescence; active compounds read high; factor 1 = untreated enzyme, 0 = blocked | activation factor at 5 µM | 96,000 tested, 1.4% active | AID 1024;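 active = activation factor of 2 or more for CYP2C9 at a 5 µM dose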
CYP2C9 inh: blocks human cytochrome P450 2C9; 96,000 tested, 20% active; CYP2C9 Supersomes, luciferin-H conversion, luminescence; inhibition, % at 5 µM; AID 777; P11712;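 active = blocking of liver enzyme CYP2C9 beyond about 50% at 5 µM, limit read from the data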
A number is an active result; i = inactive; nt = no result shown. Shown are actives, neighbours in structure and some others; about 27% of the full set was active somewhere.

SMILES	CYP2C19 activ	CYP2C19 inh	Cav3 T inh	CYP2C9 activ	CYP2C9 inh
COC(=O)C1=C(C)N(CCCC(=O)O)C(=O)NC1c1cccc(OC)c1 (stereo not given)	nt	nt	i	nt	nt
COc1ccc(S(=O)(=O)N(C)c2ccc(C(N)=O)cc2)cc1	i	i	i	i	i
Cc1ccc(-n2nnnc2-c2cnc(N3CCCC3)nc2C(F)(F)F)cc1	i	87	-4.5	i	76
COc1ccc(CCN2C(=NC(=O)CC(C)C)SC3CS(=O)(=O)CC32)cc1 (stereo not given)	i	82	i	i	56
COc1cc(/C=C2\SC(c3ccc(C)cc3)=NC2=O)cc(OC)c1O	i	70.7	i	i	81.7
CCC(=O)Nc1ccc2oc(-c3cccc(C)c3)nc2c1	i	83	i	i	i
O=C(NCc1cccnc1)c1ccc(CS(=O)(=O)c2ccc(Cl)cc2)o1	i	100	i	i	93
COc1ccccc1Cn1c(=O)c2ccccc2n2c(Sc3ncnc4sccc34)nnc12	i	60.7	i	i	57.4
COc1ccc(CCC(=O)N2CCN(S(=O)(=O)c3ccc4ccccc4c3)CC2)cc1	i	i	i	i	i
O=C(NCCN1CCCC1)c1ccc(CS(=O)(=O)c2c(Cl)cccc2Cl)o1	i	i	i	i	i
CC(C)Cn1c(CN2CCN(c3ccccc3F)CC2)nc2c1c(=O)[nH]c(=O)n2C	nt	nt	i	nt	nt
O=C(NCC(=O)N(CC1CCCO1)C(C(=O)NC1CCCC1)c1cccnc1)c1ccco1 (stereo not given)	i	i	i	i	i
COc1ccccc1NC(=O)c1ccc(-c2ccc(Br)cc2)o1	i	i	i	i	i
CCn1c(Cc2cccc3ccccc23)nnc1SCC(=O)Nc1nccs1	nt	nt	-5.9	nt	nt
CCn1c(CSc2nnc(C)n2-c2ccccc2)nc2cc(S(=O)(=O)N(C)C)ccc21	i	i	i	i	65.8
CCOc1cc(CNCc2ccncc2)cc(Br)c1OCc1ccccc1F	i	85	i	i	91
COC(=O)C1CCN(C(=O)Cc2ccc(Br)cc2)CC1	i	90	i	i	i
CCC(=O)Nc1ccc(S(=O)(=O)c2ccc(NC(=O)CC)cc2)cc1	i	i	i	i	70
CCSc1nnc(NC(=O)CSc2nc3c(c(=O)n2C)SC(C)C3)s1 (stereo not given)	i	i	i	i	62
COc1ccc(NS(=O)(=O)c2ccc(N3C(=O)CCC3=O)cc2)cc1	i	85.5	i	i	70.3
Cc1ccc(C)c(/C(O)=C2\C(=O)C(=O)N(CCCn3ccnc3)C2c2ccncc2)c1 (stereo not given)	i	i	i	i	53.1
Cc1ccc(-c2c3c(=O)n(C)c(=O)n(C)c3cn2Cc2cccnc2)cc1	i	i	i	i	i
COc1cc2nc(CN(C)CC(=O)Nc3ccc(N4CCOCC4)cc3)[nH]c(=O)c2cc1OC	i	i	nt	i	i
COc1ccc2c3c(cccc13)OCC2=O	i	51	i	i	i
Nc1cc(N)nc(SCC(=O)N2CCc3ccccc32)n1	i	i	i	2.5	i
SMILES	CYP2C19 activ	CYP2C19 inh	Cav3 T inh	CYP2C9 activ	CYP2C9 inh
COC(=O)COc1ccc2c(-c3ccc(OC)cc3)cc(=O)oc2c1	i	51.7	i	i	i
COc1cc(C(=O)N2CCC(N3CCCCCC3)CC2)cc(OC)c1OC	nt	nt	i	nt	nt
Cc1ccccc1C(=O)N1CCC(C(N)=O)CC1	i	i	i	i	i
CNc1nc(N2CCc3ccccc32)ncc1F	i	82	i	i	i
COC(=O)C1=C(C)Nc2nnnn2C1c1ccc(Cl)cc1Cl (stereo not given)	i	56	i	i	i
CCOC(=O)c1c(C)[nH]c(C(=O)COC(=O)c2ccncc2)c1C	i	i	nt	i	91.6
COc1ccc(C(=O)OCC(=O)NCc2ccco2)cc1OC	i	i	i	i	i
CC(C)C[C@H](NC(=O)c1nc[nH]c1C(=O)NCc1ccccc1)C(=O)OCc1ccccc1	nt	nt	i	nt	nt
C[C@H]1[C@@H](OC(=O)CCC(=O)O)O[C@@H]2OC3(C)CC[C@H]4[C@H](C)CC[C@@H]1[C@@]24OO3	nt	nt	i	nt	nt
Cc1ccccc1Nc1nc(-c2sc(NC(=O)c3ccccc3)nc2C)cs1	i	55	i	i	i
COc1ccc(-c2nnc(-c3cccnc3)o2)cc1	i	i	i	i	i
Cc1ccc(Oc2ccc(NC(=O)c3ccco3)cc2)cc1	i	56	i	i	59
Cc1ccc2c(C)c(C(=O)Nc3cccnc3)oc2c1	i	i	i	i	52.5
COc1cccc(-c2cc(C(=O)NCCCn3ccnc3)no2)c1	i	80.2	i	i	70.6
O=C(NCc1ccccc1)C1CCN(C(=O)NCc2ccccc2)CC1	i	i	i	i	i
C=CCNC(=O)C1CC(=O)N(c2ccc(OCC(=O)Nc3ccc(Cl)c(C(F)(F)F)c3)cc2)C1 (stereo not given)	i	i	i	i	i
CCCN1C(=O)c2cc(C(=O)NCc3ccc(OC)cc3)ccc2C1O (stereo not given)	i	i	i	i	i
CCN(c1nc(C)cc(OC)n1)S(=O)(=O)c1ccccc1	i	76.0	i	i	i
O=C(CN1C(=O)NC2(CCc3ccccc32)C1=O)Nc1cc(C(F)(F)F)ccc1N1CCOCC1 (stereo not given)	i	i	i	i	89
CC(C)OC(=O)CCC/C=C\C[C@@H]1[C@@H](CC[C@@H](O)CCc2ccccc2)[C@H](O)C[C@@H]1O	nt	nt	i	nt	nt
O=C(O)C1C2C=CC3(CN(Cc4ccccn4)C(=O)C13)O2 (stereo not given)	i	i	i	i	i
CCCS(=O)(=O)N1CCN(C(=O)COc2ccc(-c3ccccc3)cc2)CC1	nt	nt	i	nt	nt
Cc1ccc(C2C3=C(CCCC3=O)Nc3nc(SCC(=O)NCc4ccco4)[nH]c(=O)c32)cc1 (stereo not given)	i	i	i	i	i
O=C(CCN1C(=O)c2ccncc2C1=O)NCc1ccc(Cl)cc1	i	i	i	i	i
COc1cccc(N2[C@@H](CC(=O)O)c3cc(C(F)(F)F)ccc3S2(=O)=O)c1	nt	nt	i	nt	nt
SMILES	CYP2C19 activ	CYP2C19 inh	Cav3 T inh	CYP2C9 activ	CYP2C9 inh
Cc1cc(NC(=O)CSc2nc3ccsc3c(=O)n2CCCCC(=O)O)no1	i	i	i	i	i
N#Cc1c(N)nc2c(c1-c1ccncc1)CCCC2	i	76.4	i	i	i
CCn1c(=O)c(C(=O)NCc2ccc(OC)c(OC)c2)c(O)c2ccccc21	i	i	i	i	95
CCOC(=O)N1CCN(C(=O)CN(c2cc(Cl)ccc2OC)S(=O)(=O)c2ccccc2)CC1	i	i	i	i	64.7
CC(=O)Nc1ccc(N(C)S(C)(=O)=O)cc1	i	i	i	i	i
CCCc1cc(C(N)=O)c(NC(=O)c2cc(C)on2)s1	i	i	i	i	64
COc1ccc(NC(=O)c2cccc(NC(=O)C3C4CC5OC(=O)C3C5C4)c2)c(OC)c1 (stereo not given)	i	i	i	i	i
CCOC(=O)c1nn(-c2ccccc2F)c(C)c1C(C)=O	i	98.3	i	i	i
COc1ccc(-c2nnc(SCC(=O)NCc3cccs3)n2CC(C)C)cc1	i	51	nt	i	65
O=C(NCc1ccccc1)N1CCN(c2ccccc2F)CC1	i	62	i	i	i
CCN1CCN(C(=O)CCCCCn2c(=O)[nH]c3cc(C(=O)OC)ccc3c2=O)CC1	i	i	i	i	i

Source: PubChem BioAssay
